Several values for one entry are separate records, joined by “and”; a condition that tells them apart may be missing. Equal entries are not always repeated. The campaign covered roughly 5,500 compounds. About 2,000 (36%) were called active. Another 18% or so got no clear call; they are omitted. No stated cut-off is given here; in the data, active means normalized growth mostly below about 0.91 (no sharp cut-off); inconclusive means no clear call, values can overlap the other calls; inactive means mostly above about 0.92. The list shows a part of the results.
Test: chemical genetic growth profiling, strain panel (AID 1159580);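 further: tested at 20 µM; growth read once vehicle control cultures reached saturation at 30 °C; 1 = growth at the plate median or of vehicle wells; lower values mean less growth of the strain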
Conditions: S. cerevisiae deletion strains, growth OD

Measured: normalized growth

C[C@@H]1C[C@@H]([C@H](O)CC2CC(=O)NC(=O)C2)C(=O)[C@@H](C)C1
active: locus YAL013W, strain DEP1, active compounds read low 0.0595 | locus YAL021C, strain ccr4, active compounds read low 0.0677 | locus YAL026C, strain drs2, active compounds read low 0.0607 | locus YAL030W, strain snc1, active compounds read low 0.0538 | locus YBL061C, strain skt5, active compounds read low 0.0591 | locus YBR009C, strain hhf1, active compounds read low 0.0595 | locus YBR021W, strain FUR4, active compounds read low 0.0961 | locus YBR023C, strain chs3, active compounds read low 0.0612 | locus YBR171W, strain sec66, active compounds read low 0.075 | locus YBR229C, strain ROT2, active compounds read low 0.031 | locus YBR231C, strain swc5, active compounds read low 0.0623 | locus YBR279W, strain paf1, active compounds read low 0.0578 | locus YCL011C, strain gbp2, active compounds read low 0.0569 | locus YCL016C, strain dcc1, active compounds read low 0.0627 | locus YCL029C, strain bik1, active compounds read low 0.0585 | locus YCL069W, strain vba3, active compounds read low 0.058 | locus YCR088W, strain abp1, active compounds read low 0.0589 | locus YDL005C, strain med2, active compounds read low 0.0714 | locus YDL035C, strain GPR1, active compounds read low 0.0555 | locus YDL040C, strain nat1, active compounds read low 0.0555 | locus YDL074C, strain BRE1, active compounds read low 0.0968 | locus YDL101C, strain DUN1, active compounds read low 0.0509 | locus YDL134C, strain PPH21, active compounds read low 0.0498 | locus YDL185W, strain tfp1, active compounds read low 0.0581 | locus YDL192W, strain arf1, active compounds read low 0.0598 | locus YDR001C, strain nth1, active compounds read low 0.0564 | locus YDR069C, strain doa4, active compounds read low 0.0601 | locus YDR101C, strain arx1, active compounds read low 0.0579 | locus YDR137W, strain rgp1, active compounds read low 0.0878 | locus YDR150W, strain NUM1, active compounds read low 0.0592 | locus YDR159W, strain sac3, active compounds read low 0.0889 | locus YDR162C, strain NBP2, active compounds read low 0.0524 | locus YDR195W, strain ref2 0.129 | locus YDR297W, strain sur2, active compounds read low 0.0532 | locus YDR318W, strain mcm21, active compounds read low 0.0664 | locus YDR334W, strain swr1, active compounds read low 0.0608 | locus YDR335W, strain msn5, active compounds read low 0.059 | locus YDR388W, active compounds read low 0.0549 | locus YDR392W, strain spt3, active compounds read low 0.0763 | locus YDR502C, strain sam2, active compounds read low 0.061 | locus YEL003W, strain gim4, active compounds read low 0.0527 | locus YEL037C, strain rad23, active compounds read low 0.0554 | locus YEL061C, strain CIN8 (second series), active compounds read low 0.0592 | locus YEL061C, strain CIN8, active compounds read low 0.0496 | locus YER015W, strain faa2, active compounds read low 0.0595 | locus YER016W, strain bim1, active compounds read low 0.0609 | locus YER110C, active compounds read low 0.0708 | locus YER111C, strain swi4, active compounds read low 0.0709 | locus YER155C, strain BEM2 (second series), active compounds read low 0.0899 | locus YER155C, strain BEM2, active compounds read low 0.0629 | locus YER167W, strain BCK2, active compounds read low 0.0564 | locus YFR010W, strain ubp6, active compounds read low 0.0674 | locus YGL078C, strain dbp3, active compounds read low 0.0553 | locus YGL086W, strain mad1, active compounds read low 0.0574 | locus YGL167C, strain pmr1, active compounds read low 0.0714 | locus YGL173C, strain kem1, active compounds read low 0.0657 | locus YGL227W, strain vid30, active compounds read low 0.06 | locus YGL240W, strain doc1, active compounds read low 0.0796 | locus YGL248W, strain PDE1, active compounds read low 0.0442 | locus YGL253W, strain hxk2, active compounds read low 0.0535 | locus YGR078C, strain PAC10, active compounds read low 0.0533 | locus YGR135W, strain pre9, active compounds read low 0.0644 | locus YGR229C, strain SMI1, active compounds read low 0.0652 | locus YGR252W, strain gcn5, active compounds read low 0.175 | locus YHR013C, strain ard1, active compounds read low 0.0947 | locus YHR027C, strain rpn1, active compounds read low 0.0594 | locus YHR030C, strain SLT2, active compounds read low 0.0489 and 0.101 | locus YHR079C, strain IRE1 (second series), active compounds read low 0.0562 | locus YHR079C, strain IRE1, active compounds read low 0.107 | locus YHR094C, strain hxt1, active compounds read low 0.0562 | locus YHR129C, strain ARP1, active compounds read low 0.0564 | locus YHR142W, strain chs7, active compounds read low 0.0716 | locus YHR200W, strain rpn10, active compounds read low 0.0589 | locus YIL066C, strain RNR3, active compounds read low 0.0491 | locus YIL073C, strain SPO22, active compounds read low 0.114 | locus YIL125W, strain kgd1, active compounds read low 0.0558 | locus YIR030C, strain dcg1, active compounds read low 0.0576 | locus YJL092W, strain hpr5, active compounds read low 0.0581 | locus YJL095W, strain BCK1 (second series), active compounds read low 0.0549 | locus YJL095W, strain BCK1, active compounds read low 0.0583 and 0.105 | locus YJL115W, strain asf1, active compounds read low 0.0707 | locus YJL129C, strain trk1, active compounds read low 0.0813 | locus YJL134W, strain LCB3, active compounds read low 0.0474 | locus YJL154C, strain vps35, active compounds read low 0.0577 | locus YJL164C, strain tpk1, active compounds read low 0.0602 | locus YJL166W, strain qcr8, active compounds read low 0.0579 | locus YJL168C, strain set2, active compounds read low 0.0578 | locus YJL187C, strain SWE1 (second series), active compounds read low 0.0445 | locus YJL187C, strain SWE1, active compounds read low 0.0553 | locus YJR043C, strain POL32, active compounds read low 0.0691 | locus YJR066W, strain TOR1, active compounds read low 0.000656

— PubChem BioAssay AID1159580 (chemical genetic matrix, 2015)
